# Measurements reported in article PMC9574860, “Chemical Toolkit for PARK7: Potent, Selective, and High-Throughput” (Journal of Medicinal Chemistry, 2022).
# Hit rate of the full screen: of about 7,900 compounds, about 400 (5.1%) showed an effect of 50% or more. The list comes from a sample in which strong results are over-represented; it also holds similar structures and randomly drawn compounds.
# Molecular target: Parkinson's disease protein 7 (PARK7/DJ1) (human, UniProt Q99497)
# Assay: primary screen, percent inhibition; read as competition with a fluorescent probe by fluorescence polarization; higher = more effect of the substance
# Conditions: 100 µM
# Outline: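 Covalent fragments at 100 μM final were incubated 2 h with 0.2 μM PARK7, then 20 nM probe JYQ-107 added for a further 2 h. Fluorescence polarization read at 480/520 nm; relative FP loss versus reference controls gave remaining enzyme activity.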
# Chain of Parkinson's disease protein 7 (PARK7/DJ1) (Q99497 whole entry, looked up): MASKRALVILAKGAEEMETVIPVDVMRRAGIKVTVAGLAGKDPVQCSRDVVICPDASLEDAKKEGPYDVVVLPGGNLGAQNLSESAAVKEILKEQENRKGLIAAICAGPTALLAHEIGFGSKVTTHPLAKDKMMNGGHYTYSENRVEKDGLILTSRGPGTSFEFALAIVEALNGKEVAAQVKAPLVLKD
row,Compound,Inhibition % [%]
1,C=CC(=O)N1CCOCC1c1cccc(F)c1 (stereo not shown),2.96
2,O=C1CC2(CCCC2)N1,4.3
3,O=C(CCl)N1CCN(C(=O)CCl)CC1,36.5
4,N#Cc1ncccc1O,23.2
5,O=C(OCc1ccccc1)N1CCCCC1CS(=O)(=O)F (stereo not shown),16
6,C=CC(=O)N1CC(=O)Nc2ccccc21,10
7,COCCn1c(C)cc(C(=O)CCl)c1C,49.1
8,Nc1ncnc2c1ncn2CCCCl,2.3
9,CC(C)C1NC(=O)C12CCCCCC2 (stereo not shown),9.56
10,C=CC(=O)Nc1c(C)nn(CC)c1C,2.74
11,Cc1ccc(CN2CCCN(C(=O)CCl)CC2)cc1.Cl,13
12,Cl.O=C(CCl)Nc1ncc[nH]1,1.78
13,Cl.O=C(CCl)c1c[nH]c2ncccc12,10.6
14,Cc1conc1NS(=O)(=O)c1cccc(S(=O)(=O)F)c1,99
15,C=CC(=O)N1CCOc2c(F)ccc(F)c21,9
16,O=C(CCCl)N1CCN(c2ncccn2)CC1,3.8
17,O=C(CCCl)Nc1cccc(S(=O)(=O)N2CCCC2)c1,4.27
18,O=C1NC(=O)C(CCS)N1 (stereo not shown),26.8
19,COc1ccc(B2OC(C)(C)C(C)(C)O2)c(N)c1,56
20,O=S(=O)(F)c1ccc(S(=O)(=O)Nc2ccccn2)cc1,5.71
21,Nc1cccnc1S(=O)(=O)F,81.4
22,Cl.O=C(CCl)N1CCN(c2cnccn2)CC1,55.6
23,O=C(CCl)Nc1ccc(Br)cc1C(=O)O,46.1
24,C=CC(=O)Nc1cc2ccccc2nn1,95
25,CNC1CCCN(C(=O)C=Cc2cncc(F)c2)C1 (stereo not shown),29.3
26,N#CC(=Cc1ccccc1)C(=O)N1CCC(C(N)=O)CC1,9.67
27,O=C(N1CCc2[nH]c3ccccc3c2C1)n1ccnc1,52.4

row,Compound,Inhibition % [%]
1,O=C(Cc1ccc2c(c1)COC2)Nc1cccc(S(=O)(=O)F)c1,97.6
2,O=S(=O)(F)c1ccc(-c2cn(Cc3cc(C4CC4)no3)nn2)cc1,3.46
3,CC(=O)Nc1ccc(S(=O)(=O)F)cc1,15.8
4,O=C(CCl)Nc1cccc(I)c1,41
5,Cc1cc(C(=O)CCl)c(C)n1C1CC1,65
6,Cc1ccc2cccc(OC(=O)N(C)C)c2n1,5.34
7,N#Cc1n[nH]c2ccccc12,5.12
8,O=C(Cc1cccc(C(F)F)c1)Nc1cccc(S(=O)(=O)F)c1,52
9,COC(=O)c1ccccc1S(=O)(=O)F,52.5
10,O=C1CCC(CN2CCc3[nH]c4ccc(F)cc4c3C2)O1 (stereo not shown),21.1
11,O=C(CCl)N(Cc1ccco1)CC(F)(F)F,11.9
12,O=S(=O)(c1cc(Cl)ccc1Cl)n1ccnc1,7.81
13,O=C(CCl)Nc1cccc(Oc2ccccc2)c1,55.6
14,Cc1ccc(N)cc1B1OC(C)(C)C(C)(C)O1,14.1
15,Cn1nncc1B1OC(C)(C)C(C)(C)O1,6.79
16,O=C(CCl)NCc1ccc(N2CCCC2)cc1,0.611
17,O=C(CCl)NC1CCN(C(=O)CCc2ccccc2)CC1,11.9
18,CN(Cc1cccc(F)c1)S(=O)(=O)F,8.98
19,CN(CC1CCCCC1)C(=O)CCl,50
20,CN1CCCC(CCl)C1.Cl (stereo not shown),4.37
21,C=CC(=O)N[C@H](C(=O)O)c1ccccc1,3.77
22,O=C(CCl)NC1CCCC1,15.6
23,N#CCCN(C(=O)CCl)c1ccccc1,14.9
24,CC1=C(C)CN(c2nccnc2C#N)CC1,26
25,Cc1ccc2cccc(OC(=O)N3CCCC3)c2n1,13.5
26,O=C(CN1CCSC1=O)NC1CCN2CCCCC12 (stereo not shown),10.2
27,C=CC(=O)NC1CC2(COC(C)C2)C1 (stereo not shown),8.04

row,Compound,Inhibition % [%]
1,CN(CCOc1ccc(Cl)cc1)C(=O)CCl,63.6
2,CN(C)S(=O)(=O)c1ccc(S)nc1,31.2
3,Cc1cc(CN(C)c2ccc(C#N)nc2)no1,-2.05
4,O=C(CCl)Nc1ccc(F)cc1F,23.9
5,C=CC(=O)N[C@@H]1C=C[C@H](CO)C1,8.28
6,O=C(Nc1ccc(Cl)cc1)N1CCCCC1C1OCCO1 (stereo not shown),5.3
7,C=CC(=O)N1CC(n2nc(C)nc2C)C1,9.38
8,O=C(c1ccccc1)N1CCCC(CS(=O)(=O)F)C1 (stereo not shown),71.4
9,C=CC(=O)NCc1cccc(C(=O)NC(C)(C)C)c1,9.53
10,Cn1ncc(C(=O)O)c1C#N,13.7
11,C=CC(=O)N(Cc1cncs1)C1CCN(C(C)=O)CC1,5.13
12,O=C(c1cc(F)cc(F)c1)N1CCCCC1C1OCCO1 (stereo not shown),3.28
13,O=C(CCc1ccc(S(=O)(=O)F)cc1)N1CCCCC1,12.4
14,CCc1cc2c(=O)n(CCS(=O)(=O)F)cnc2s1,9.17
15,CC(=O)NCc1ccc(S(=O)(=O)F)cc1,32.8
16,Cn1cc(S(=O)(=O)Oc2cnc3ccccc3c2)cn1,6.55
17,COc1c(C)cc(S(=O)(=O)n2nc(C)cc2C)c(C)c1C,7.42
18,Cc1ccc(C(C)NC(=O)Cn2cnc(C#N)n2)cc1C (stereo not shown),3.5
19,C=CC(=O)NCCN1C(=O)CNC1=O,12.9
20,O=C(CCl)NC(=O)c1ccco1,22.8
21,O=C1NC(=O)C(CCS(=O)(=O)F)N1 (stereo not shown),97.6
22,O=C(CCl)Nc1ccccc1C(=O)Nc1ccccc1,10.5
23,Cc1ccc(S(=O)(=O)F)nn1,65.4
24,CSc1ccc(C(=O)CCl)cc1NC(C)=O,37.7
25,COc1ccc(C)cc1S(=O)(=O)Oc1ccccn1,17
